Source: PubChem BioAssay AID651939 (The Scripps Research Institute Molecular Screening Center, 2012)
The list shows a part of the results. Active and inactive are the calls of the source. No stated cut-off is given here; in the data, active means IC50 below about 9 µM; inactive means the rest.

Test: compound binding to PG126 antibody – biochemical, TR-FRET, distinct HIV envelope site, counter-screen for PG9 antibody binder project, dose response (AID 651939)
Conditions: TR-FRET binding to antibody PG126, counterscreen
For `CC1(C)Cc2ccccc2-c2[nH]c(=S)[nH]c(=O)c21`, the IC50 was 66.1 µM (inactive). With `O=C(Nc1nnc(-c2ccccc2F)s1)c1ccccc1F` the IC50 was 17.9 µM (inactive). For `Cc1cccc(Nc2nc3c(S(=O)(=O)c4ccccc4)nnn3c3ccccc23)c1C`, the IC50 was 3.75 µM (active). For `S=c1[nH]c2ccccc2c2ccccc12`, the IC50 was 60.4 µM (inactive). With `COc1ccc(-c2c(C)nn3c(N4CCC(C(=O)N5CCCCC5)CC4)cc(C)nc23)cc1OC` the IC50 was > 67 µM (inactive). In the case of `COC(=O)C1=C(C)N(Cc2ccccc2C(F)(F)F)C(=NCc2ccc(OC)cc2)NC1c1cccc(C(F)(F)F)c1` (configuration not stated), the IC50 is reported as > 67 µM (inactive). In the case of `O=C(Oc1ccccc1)Oc1ccc2c(c1)oc(=O)c1ccccc12`, the IC50 is reported as 4.13 µM (active).
